The experiment addresses AMP-activated protein kinase, AMPK (Homo sapiens) (UniProt P54646+O43741+P54619+Q9UGJ0+Q9Y478+Q13131+Q9UGI9). Briefly: AMP-dependent Kinase enzyme assay. An in vitro enzyme assay that detects ADP turnover that is directly proportional to AMPK activity. This uses naive AMPK that is activated during the assay with MK-8722. It counts as functional. Details: scale not given: direction of the effect not stated beside the values. The note with it: 30 µM.
As for `CC(C)OCCCNC(=O)CN1CCN(c2nccs2)CC1`, the Percent Effect was 4.26%.

With `Cc1ccc(Oc2ncccc2CNC(=O)C2COC(=O)N2)c(F)c1F` (stereo not given), the Percent Effect stood at 3.47%.

Turning to `Cc1ocnc1C(=O)N1CC[C@@]2(O)CCN(C(=O)N3CCCC3)C[C@H]2C1`, the Percent Effect worked out at 6.59%.

With `CNS(=O)(=O)CC(=O)NCc1cc2c(s1)CCC(C)(C)C2`, the Percent Effect was -1.02%.

On to `CCc1ccc(CN2CCOC(Cc3cccc(F)c3)C2)nc1` (stereo not given), for which the Percent Effect turned out to be 5.27%.

As to `O=C(Nc1cccnc1)NC1CCN(c2ccccc2OC(F)F)C1` (stereo not given), the Percent Effect was found to be 0.675%.

`CS(=O)(=O)N1CC[C@]2(O)CCN(c3cc(C#N)ccn3)C[C@@H]2C1`: the Percent Effect was -6.37%.

Regarding `CSCC(C)(O)CNS(=O)(=O)c1cccc(C)c1` (stereo not given), the Percent Effect is -0.713%.

In the case of `CN(C)c1cc(CNC(=O)C2COc3ccccc3O2)ccn1` (stereo not given), the Percent Effect was 0.412%.

For `CC(C)NC(=O)N1CCCCCC1C1CCN(c2ncccn2)CC1` (stereo not given), the Percent Effect is -6.91%.

As to `CC(C)C(C(=O)O)c1cccc(Cl)c1` (stereo not given), the Percent Effect was -3.52%.

As to `Cn1ccnc1C1(O)CCN(C(=O)CCc2ccccc2)CC1`, the Percent Effect is 8.55%.

With `Cc1ccc(C2(O)CCN(C(=O)CCn3ccc(=O)[nH]c3=O)CC2)nc1`, the Percent Effect is 1.66%.

`c1nc(N2CCCC2)cnc1C1CCNCC1`: the Percent Effect came to 11.5%.

For the compound `CCCn1cc(-c2cc(C(=O)N(C)C)c3ccc(C)cc3n2)cn1`, the Percent Effect was 11.6%.

On to `CN1CCc2nc(C3CCCN(S(=O)(=O)c4ccccc4)C3)ncc2C1` (stereo not given), for which the Percent Effect came to 6.25%.

Consider `CCOCCN1CCN(c2ccc(C#N)cn2)CC1`, for which the Percent Effect amounted to 1.16%.

As for `Cc1nc(S(=O)(=O)N2CCCCc3ccccc32)cn1C`, the Percent Effect turned out to be 0.965%.

Turning to `COCCn1ccnc1C1CCN(C(=O)CSc2nnc(C)o2)CC1`, the Percent Effect is -0.22%.

As to `Cn1cc(CN2CCS(=O)(=O)C(C)(C)C2)cn1`, the Percent Effect was found to be 5.13%.

For `CCc1cc(=O)n(CCNC(=O)Nc2ccc(OC(F)(F)F)cc2)cn1`, the Percent Effect is -3.24%.

Regarding `Cc1ccn(C)c(=O)c1NC(=O)N(C)Cc1cccc(OC(C)C)c1`, the Percent Effect is -92.7%.

In the case of `O=C(Cc1cccs1)NCc1ccnc(C2CCCOC2)n1` (stereo not given), the Percent Effect was 12.2%.

Regarding `CCOC(=O)C(C)Nc1ccc(CCN2CCOCC2)cc1` (stereo not given), the Percent Effect is -1.34%.

Consider `Cc1cccc2nc(CN3CCC(N4CCN(C)C4=O)CC3)cn12`, for which the Percent Effect was 6.81%.

On to `CCc1ccccc1OCCN(C)C(=O)CCN1CCCO1`, for which the Percent Effect was -7.88%.

Turning to `O=C(C1CCCO1)N1CCC(n2cc(-c3ccsc3)nn2)CC1` (stereo not given), the Percent Effect was found to be 4.03%.

For `NC(=O)c1ccnc(N2CCCC(CO)(Cc3ccc(F)cc3)C2)c1` (stereo not given), the Percent Effect was determined as 16.1%.

As to `CC(C)[C@@H]1CN(C(=O)CN(C)Cc2ccccc2)C[C@H]1C(=O)O`, the Percent Effect was 2.94%.

With `Cc1n[nH]c(C)c1CCN(C)C(=O)c1ccc(CCC(C)(C)O)cc1`, the Percent Effect is 2.23%.

Take `CN(Cc1ccccc1-n1cccn1)C[C@@H]1CCCN2CCCC[C@H]12`: the Percent Effect is -9.27%.

In the case of `NCc1ccnc(Oc2ccccc2)c1`, the Percent Effect was -5.26%.

Consider `Cc1noc(C2CCN(Cn3cc(Cl)cn3)CC2)n1`, for which the Percent Effect amounted to 2.75%.

In the case of `NCCc1cc(N2CCOCC2)nc(NC2CC2)n1`, the Percent Effect is 3.97%.

With `Cn1cc(CN2CCCC(O)C2)c(-c2ccccc2F)n1` (stereo not given), the Percent Effect amounted to 5.23%.

Consider `O=C(NCC(=O)N1CCN(c2ccccc2)CC1)c1sccc1C1CC1`, for which the Percent Effect was -5.62%.

As for `Cc1noc(C)c1S(=O)(=O)N1CCC(n2cccn2)CC1`, the Percent Effect is -5.45%.

Take `CN1CCCC(CCC(=O)N2CCc3c(nc(CC4CC4)[nH]c3=O)C2)C1` (stereo not given): the Percent Effect was found to be 10.8%.

As to `COCCOc1cccc(CNCc2ccc(-n3cncn3)nc2)c1`, the Percent Effect was 3.28%.

With `CCOCC(=O)N1CCC(C)(c2nccs2)CC1`, the Percent Effect worked out at 6.62%.

The record behind these values is ChEMBL document CHEMBL3988442, “University of Dundee, Small-Polar-MMV Screening Library” (2021).
